HT1080NT lethal: kills 2HG-producing HT-1080-NT fibrosarcoma cells | AID 686970 | 360,000 tested, 1.6% active | HT-1080-NT fibrosarcoma viability, CellTiter-Glo ATP luminescence, 48 h | Potency, µM (doses to about 46.1 µM), for inactives: at the highest dose activity, negative = less viability, most hits filed as cytotoxic;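 also: NT is the 2HG producing partner of a matched IDH1 knockdown line; 0% = DMSO-treated cells and -100% = media-only wells without cells; nearly all actives have a fitted effect of over 55% in size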
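Read-out is CellTiter-Glo luminescence after 10 minutes at room temperature, following 48 hours' compound treatment of HT-1080-NT cells (750 cells/well, RPMI, 5% FBS, 37 degrees C).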
SW480 rerep: inducers of DNA re-replication in SW480 colon cancer cells; SW480 DNA re-replication, Hoechst DNA content imaging, 48 h; Potency, µM (titrated, usually from 46.1 µM), without a hit: at the top dose re-replication activation, hits mostly activators; 340,000 tested, 1.8% active; also: % of control where 0% means no effect; nearly all actives have a fitted effect of over 55% in size
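Hoechst fluorescence of nuclei (405 nm excitation, 500-530 nm emission) measured by plate-scanning imager after 48 hr compound exposure at 37 C; re-replication scored as increased number of nuclei with elevated intensity.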
HT1080 IDH1KD tx: kills HT-1080 cells with IDH1 knockdown; Potency, µM (doses to about 46.1 µM), for inactives: top-dose activity, negative = toxicity, hits mostly cytotoxic; HT-1080 IDH1 knockdown viability, ATP luminescence, 48 h; 360,000 tested, 2% active;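 also: 0% = DMSO wells and -100% = cell-free medium wells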
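Using the IDH1-knockdown HT-1080 line run in the same batch and compound series as the NT line, viability after 48 h at 37 °C was determined by CellTiter-Glo luminescence and expressed as % activity.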
MCF10A rereplic: induces DNA re-replication in MCF 10a normal breast cells; Potency, µM (highest dose often 46.1 µM), without a hit: top-dose activity, positive = re-replication, usual class: activators; 350,000 tested, 2.9% active; MCF 10A DNA re-replication, Hoechst nuclear intensity, 48 h; AID 624296; also: % of control where 0% means no effect; nearly all actives have a fitted effect of over 50% in size
KB-V1 cytotox: KB-V1 MDR subline cytotoxicity; KB-V1 MDR cells viability, CellTiter-Glo, 72 h; Potency, µM (titrated, usually from 46.1 µM), actives largely listed as cytotoxic; 400,000 tested, 3.4% active; AID 1347076; also: % is scaled to controls: 0 for no effect and ±100 for the full control effect; nearly all actives have a fitted effect of over 60% in size
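Cytotoxicity toward P-gp-expressing KB-V1 cells was determined as loss of CellTiter-Glo luminescence after 72 h at 37 degrees C. Compounds were tested in quantitative HTS format across a concentration range, with curves fitted to normalized data.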
KB-3-1 cytotox: kills parental KB-3-1 adenocarcinoma cells | AID 1347075 | KB-3-1 viability, CellTiter-Glo ATP luminescence, 72 h | 400,000 tested, 1.4% active | Potency, µM (series often up to 46.1 µM), most hits filed as cytotoxic; also: % is scaled to controls: 0 for no effect and ±100 for the full control effect; nearly all actives have a fitted effect of over 60% in size
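Cytotoxicity in the drug-sensitive parental line KB-3-1 was scored as loss of CellTiter-Glo luminescence following 72 h incubation with compound. Values come from curve fitting of normalized concentration-response data.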
An asterisk follows results filed as active; i = inactive; u = inconclusive; x = no result given; [ ] = remark or other dose. Sampled rows, rich in hits. Any-hit rate of the full collection: about 7.9%. Calls follow the shape of the dose curve; as a rule, active = well fitted curve in the direction sought with a large enough effect; inconclusive = small, poorly fitted or top-dose-only effect, or another doubt; inactive = no such curve, though single readings can be large; an effect the other way counts as inactive or inconclusive. Potency is read from the fitted curve at half-maximal effect.

SMILES | HT1080NT lethal | SW480 rerep | HT1080 IDH1KD tx | MCF10A rereplic | KB-V1 cytotox | KB-3-1 cytotox
CC(/C=N/NC(=S)Nc1cccc(S(=O)(=O)N(C)C)c1)c1ccccc1 (stereo not given) | 10% | -7% | 13% | -3% | 21µM* | i
CC1(c2nnnn2-c2ccc3c(c2)OCCO3)CCC(=O)N1Cc1cccnc1 (stereo not given) | 17% | x | 8% | x | i | i
Cc1cc(Cl)ccc1OCC(=O)OCC(=O)N(CC(C)C)c1c(N)n(Cc2ccccc2)c(=O)[nH]c1=O | 8% | -71% | 3% | 3% | i | i
CN1/C(=C\C=N\O)C(C)(C)c2ccccc21 | 7% | 5% | 20% | 16% | i | i
Cc1nc(-c2ccccc2)sc1C(=O)NS(=O)(=O)c1ccc(CN2CCN(c3ccccc3)CC2)cc1 | 3% | x | 1% | x | i | i
O=S(=O)(c1ccccc1)N1CCN(C2CCN(Cc3ccccc3)CC2)CC1 | -2% | u | -6% | 26% | i | i
CCOC(=O)C1CCN(C(c2ccccn2)c2c(C)[nH]c3ccccc23)CC1 (stereo not given) | u | u | u | 21µM* | i | 18µM*
CC(C)c1nnc(NC(=O)C2CCN(c3cnccn3)CC2)s1 | 0% | -1% | -1% | -1% | 23µM* | i
CCCNC(=O)COC(=O)c1ccccc1C(=O)c1ccc(Cl)c([N+](=O)[O-])c1 | 9.2µM* | 6.5µM* | 5.2µM* | u | i | u
COc1ccc(N(C(=O)c2cnccn2)C(C(=O)NC2CCCCC2)c2ccc(Cl)cc2)cc1 (stereo not given) | 0% | -1% | 1% | 2% | i | i
CC(C)c1ccc(S(=O)(=O)/N=C2/C=C(Sc3ncn[nH]3)C(=O)c3ccccc32)cc1 | 2.9µM* | 10µM* | 4.6µM* | 3.3µM* | u | i
Cc1ccc(S(=O)(=O)N2CCCOC2CNC(=O)C(=O)NCc2cccs2)cc1 (stereo not given) | -3% | u | 0% | 5% | 9.2µM* | i
O=C(CN1CCCC1)Nc1cccc(Cl)c1Cl | 4% | 1% | 0% | 3% | i | i
CN(C)c1ccc(/C=C/c2nc3ccccc3c(=O)n2-c2ccc(C(=O)O)cc2)cc1 | 2% | 21µM* | -12% | 18µM* | i | i
CCOC(=O)c1ccc(NC(=O)c2ccc(C)c(S(=O)(=O)N3CCOCC3)c2)cc1 | u | 2% | u | u | u | u
CCCCCCC(=O)Nc1ccc(C(=O)N/N=C/c2cccnc2)cc1 | 23µM* | -3% | 8.2µM* | 1% | i | u
COc1ccc(CC(=O)OCC(=O)Nc2cc(Cl)ccc2C)cc1 | 6% | -12% | -1% | -3% | i | i
COc1ccc(Cl)cc1CNC[C@H]1O[C@@H](n2ccc(N)nc2=O)[C@H](O)[C@@H]1O | -1% | x | -2% | x | i | i
CN1C(=O)C2(NCCc3c2[nH]c2ccccc32)c2ccccc21 (stereo not given) | -12% | -5% | -3% | 2% | i | i
CC1(C)Cc2c(cnn2-c2ccc(F)cc2)C(NC(=O)CCCN2CCCCC2=O)C1 (stereo not given) | -1% | -2% | 7% | 11% | u | i
COC(=O)C1=CN(Cc2ccc(F)cc2)C=C(C(=O)OC)C1c1cc(OC)c(OC)c(OC)c1 | -21% | 23% | -18% | 2% | i | i
CCc1cc(-c2[nH]ncc2-c2ccc([N+](=O)[O-])cc2)c(O)cc1OC | -5% | 26% | -3% | u | i | i
CCOc1ccc(CNC(=O)c2cccc(NC(=O)C3=C(C)OCCS3)c2)cc1 | -3% | -5% | -6% | -4% | i | i
Cc1nc(NC(C)c2ccccc2)c2c3c(sc2n1)CCC3 (stereo not given) | -1% | u | -2% | 10µM* | i | u
Cc1cccc(Nc2nc(N)nc(CCl)n2)c1 | 3.7µM* | u | u | u | i | u
CC(=O)/C(C=Nc1noc(C)c1Br)=C(\C)O | 4% | 1% | -1% | -1% | i | i
